D2 PAM-1: Beta-Arrestin HTS for Positive Allosteric Modulators of the Human D2 Dopamine Receptor: Potentiators; hit rate 0.23% among 360,000; DiscoveRx D2 beta-arrestin cells, luminescence, 90 min; 100% = 57 uM dopamine signal; D(2) dopamine receptor (Homo sapiens), P14416; potentiation, % (test concentration not listed); AID 624464, 2012; in the data active means potentiation above about 50%; inconclusive means mostly about 30% to 49%
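D2 cells co-treated with compound plus 50 nM dopamine (EC20) for 90 min at 37 deg C to detect potentiation. Beta-arrestin recruitment was read as enzyme-fragment luminescence after 1 h at ambient temperature. Full response was set by 57 uM dopamine.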
D2 ag-1: Beta-Arrestin HTS for Positive Allosteric Modulators of the Human D2 Dopamine Receptor: Agonists; D(2) dopamine receptor (Homo sapiens), P14416; DiscoveRx PathHunter D2 beta-arrestin, luminescence, 90 min; 100% = 57 uM dopamine signal; activation, % (test concentration not listed); hit rate 0.084% among 360,000; in the data active means activation above about 40%; inconclusive means between about 15% and that limit
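Agonist mode: compounds alone added to overnight-plated D2 PathHunter cells for 90 min at 37 C, with 57 uM final dopamine (EC100) defining full response. Beta-arrestin recruitment detected by chemiluminescent reagent, read after 1 h at ambient temperature.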
B2AR arrestin: qHTS assay of beta-arrestin-biased ligands of beta2-adrenergic receptor; Beta-2 adrenergic receptor (Homo sapiens), P07550; beta-arrestin recruitment to beta2AR, cell-based reporter; Potency, µM (doses to about 46.1 µM), inactives show top-dose activation, usual class: activators; hit rate 0.02% among 330,000; active means well fitted activation curve with a large enough effect; inconclusive means small, poorly fitted or top-dose-only effect;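 further: potency means the concentration at half of the fitted maximal effect; 0% = DMSO controls and full agonism = EC100 isoproterenol or metaproterenol; nearly all actives have a fitted effect of over 65% in size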
Target sequence (P07550 whole entry, looked up): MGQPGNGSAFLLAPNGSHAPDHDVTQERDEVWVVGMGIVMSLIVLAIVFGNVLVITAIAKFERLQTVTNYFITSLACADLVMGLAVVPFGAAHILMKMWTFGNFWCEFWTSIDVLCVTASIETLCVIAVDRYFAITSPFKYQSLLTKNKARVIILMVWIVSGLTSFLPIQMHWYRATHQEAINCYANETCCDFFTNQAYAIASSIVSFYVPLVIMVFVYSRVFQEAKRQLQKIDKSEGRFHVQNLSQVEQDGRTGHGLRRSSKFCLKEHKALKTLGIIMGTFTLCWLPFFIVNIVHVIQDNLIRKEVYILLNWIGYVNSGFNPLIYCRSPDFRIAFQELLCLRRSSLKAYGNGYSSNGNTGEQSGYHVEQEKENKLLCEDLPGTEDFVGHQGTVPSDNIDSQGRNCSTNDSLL
D2 ag-2: HTS Assay for Allosteric Agonists of the Human D2 Dopamine Receptor: Primary Screen for Agonists. D(2) dopamine receptor (Homo sapiens), P14416. HEK293 T-REx D2 cells, calcium flux agonist mode. activation, % at 2 µM. hit rate 0.53% among 340,000. AID 485358, 2010;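 active means activation over 3 SD above normal in the single-dose calcium agonist read, cut at about 30% in these data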; further: 0% is about no effect
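HEK293 Trex D2 cells, tetracycline-induced, o/n 30 C 5% CO2; no-wash Ca dye, RT 30–90 min; 10-cycle baseline, 23 nl cpd added, kinetic Ca read 180 s; agonist hits = positive Ca response.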
D2 antagonist: HTS Assay for Allosteric Antagonists of the Human D2 Dopamine Receptor: Primary Screen for Antagonists. HEK293 TREx D2 cells, calcium flux, dopamine EC80. inhibition, % at 10 µM. hit rate 2% among 340,000. AID 485344, 2010; in the data active means inhibition above about 30%; inactive means below that, where a call was filed; further: 0% is about no effect
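Compounds are added to dye-loaded, induced HEK293 T-REx cells coupled to calcium release via D2; after a 3 min kinetic read an EC80 dopamine stimulus is given and fluorescence is recorded for 3 more min.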
D2 PAM-2: HTS Assay for Positive Allosteric Modulators of the Human D2 Dopamine Receptor: Primary Screen for Potentiators; potentiation, % at 10 µM; hit rate 0.34% among 340,000; D(2) dopamine receptor (Homo sapiens), P14416; HEK293 T-REx D2, calcium flux, EC20 dopamine potentiation;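 active means potentiation over 3 SD above the plate norm, cut at about 30% in these data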; further: 0% is about no effect
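Using a no-wash calcium dye in inducible, force-coupled HEK293 Trex cells expressing D2, we tracked fluorescence each second for 180 s after compound, then for 180 s after EC20 dopamine to detect augmented signalling.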
Numbers without * were called inactive; ? = inconclusive; nt = not tested or not shown. Compounds with a hit are over-represented: about 2.4% of the library has one in this group of screens.

SMILES	D2 PAM-1	D2 ag-1	B2AR arrestin	D2 ag-2	D2 antagonist	D2 PAM-2
CC(=O)c1ccccc1NC(=O)COC(=O)c1c(C)nn(-c2ccccc2)c1C	-6	10	0%	0	10	5
CCn1cnc2cc(NC(=O)c3ccc(C)cc3)ccc21	-6	3	-1%	1	32*	4
N#C/C(=C\c1c(N2CCOCC2)nc2ccccn2c1=O)C(=O)NC1CCS(=O)(=O)C1 (stereo not drawn)	-9	-3	0%	-1	38*	12
c1csc(-c2nc(-c3ccc(-c4ccon4)s3)no2)c1	-2	-2	-1%	nt	nt	nt
Cc1nn(-c2ccccc2)c(Cl)c1/C=N/NC(=O)CNC(=O)c1ccccc1Cl	-13	-6	?	0	46*	-12
CCn1nnnc1SCC(=O)N1CCN(Cc2ccc3c(c2)OCCO3)CC1	-17	-3	-2%	1	12	-1
COc1ccc(C(=O)Nc2nc3ccccc3c(=O)[nH]2)cc1	-15	-2	0%	0	-30	14
COc1ccc(C2/C=C\CN(C(=O)c3ccc(C)cc3)[C@H](Cc3ccccc3)C(=O)N2Cc2ccc(F)cc2)cc1 (stereo partly drawn)	-4	-4	0%	1	41*	-3
Cn1c(O)c(N=NC(=O)c2ccco2)c2ccccc21	-4	1	0%	0	-2	14
CCN1CCc2c(C#N)c(NCc3ccccc3)nc(N(CC)CC)c2C1	-37	-2	0%	3	46*	-8
CCCNC(=O)c1cc(C2CCCCN2C(=O)CCCc2ccccc2)on1 (stereo not drawn)	-3	-1	nt	nt	nt	nt
CC(C)c1ccccc1NC(=O)CNCCOc1ccccc1F	-11	1	0%	31*	46*	-26
O=C1c2cccc3cccc(c23)C(=O)N1c1cccnc1	-6	1	-1%	0	16	2
S=C(N/N=C1\CCc2ccccc21)NC1CCCCC1	-17	-5	-1%	2	2	4
CCCCCCCC(=O)NN=C1CCN(Cc2ccccc2)CC1	-10	-2	-1%	2	-1	-1
COc1ccc(CCNC(=O)Cn2cc(C(=O)c3ccc(F)cc3)c(=O)c3ccc(C)nc32)cc1OC	nt	nt	nt	0	nt	6
Cc1ccc(N(C(=O)c2snc(C(N)=O)c2N)C(C(=O)NC2CCCC2)c2ccncc2)cc1 (stereo not drawn)	-1	-2	0%	0	105*	-21
CCOC(=O)c1[nH]ncc1CN1CCCC(C(=O)c2cc(Cl)ccc2OC)C1 (stereo not drawn)	-6	0	0%	1	73*	-27
CC(=O)N1CCc2cc(S(=O)(=O)N3CCCCC3C)ccc21 (stereo not drawn)	1	3	0%	-1	5	-13
COc1ccc(CCNC(=O)COC(=O)CCC(=O)c2cccs2)cc1OC	-6	2	0%	nt	nt	nt
COc1ccc(C2NC(=O)N(C)C3=C2C(=O)N(c2ccc(F)cc2)C3)cc1 (stereo not drawn)	nt	nt	nt	0	nt	2
CC1(C)CC(=O)C(=Cc2cn(-c3ccccc3)nc2-c2ccc(Cl)cc2)C(=O)C1	-7	-2	0%	0	32*	5
Cc1ccc(C)c2[nH]c(=O)c(CN(CC3CCCO3)C(=S)NCc3ccco3)cc12 (stereo not drawn)	1	1	0%	-1	6	2
CCOC(=O)CN(C(=O)CSc1nnc(CNc2ccc(F)cc2)o1)c1ccccc1	-33	-2	-1%	0	2	0
COc1ccccc1N1CCN(C(=O)C2CC=CCC2C(=O)O)CC1 (stereo not drawn)	-35	-2	0%	0	33*	-28
SMILES	D2 PAM-1	D2 ag-1	B2AR arrestin	D2 ag-2	D2 antagonist	D2 PAM-2
CCN(CC)C(=O)C1=C(C)N(CCCN2CCCC2=O)C(=O)C(CC(=O)NCCCCc2ccccc2)C1 (stereo not drawn)	-2	-7	nt	nt	nt	nt
COc1ccc(-c2onc3ccc(Br)cc23)cc1	100*	?	-1%	1	-1	4
CCCC(=O)C1=C(O)C(C(=O)OC)C(C)(C)CC1=Nc1cccc([N+](=O)[O-])c1 (stereo not drawn)	-1	-2	0%	1	-3	4
S=c1[nH]nc(-c2ccccn2)n1/N=C/c1ccc(-c2ccccc2Br)o1	-7	2	0%	nt	nt	nt
Cc1ccccc1S(=O)Cc1ccc(C(=O)NCCN2CCOCC2)o1 (stereo not drawn)	-5	-4	0%	0	-14	4
COc1ccc([N+](=O)[O-])cc1NC(=S)NC(NC(=O)Cc1ccc(OC)c(OC)c1)C(Cl)(Cl)Cl (stereo not drawn)	-27	-4	-1%	-1	74*	-18
Cc1cc(F)c(F)c(C(=O)N2CCC(C)CC2)c1Cl	0	1	0%	-1	32*	-10
Cn1nc(C(F)(F)F)c2cc(C(=O)Nc3ccc(Cl)cc3)sc21	-37	2	0%	1	64*	-25
CCn1c(O)c(C#N)c(C)cc1=O	9	11	0%	1	11	6
Cc1nn(-c2ccc(F)cc2)c(-n2cccc2)c1C(=O)NCCCN1CCN(c2ccccc2F)CC1	nt	nt	nt	22	nt	-23
CCOC(=O)c1[nH]c2c(c1-c1ccccc1)C(=O)CC(c1ccccc1)C2 (stereo not drawn)	-1	0	2%	1	31*	-6
Cc1ccc(SCc2cc(-c3ccc(Cl)cc3)no2)cc1	-7	0	0%	nt	nt	32*
Clc1cccc2c1CCN(Cc1nc(-c3cnccn3)no1)C2	-2	-5	0%	1	40*	-11
Cc1csc(SCC(=O)Nc2cccc3nsnc23)n1	-4	0	0%	1	33*	4
Cc1nnc(NC(=O)NC(C)N2C(=O)C3C4C=CC(C4)C3C2=O)s1 (stereo not drawn)	-2	1	0%	1	5	-2
CC(=O)Nc1sc2c(c1-c1nc3ccccc3s1)CCN(C(C)C)C2	-18	-6	-1%	47*	-7	-2
COc1ccc(S(N)(=O)=O)cc1C(=O)NCCCN1CCN(c2ccc(C)cc2)CC1	-46	-2	0%	1	49*	-19
CCN(CC)C(CNS(=O)(=O)c1ccc(Cl)cc1)c1ccccc1 (stereo not drawn)	-8	-10	0%	-1	39*	1
Cc1cc(C)c(O)c(-c2cc(C(=O)Nc3ccc(S(=O)(=O)N4CCOCC4)cc3)[nH]n2)c1	16	4	0%	1	-7	36*
COc1ccc(C(=O)NNC2=Nc3cccc4cccc2c34)cc1	-27	0	3%	2	63*	-27
